Activity calls are given as the source filed them. The calls were made as follows: active = hit-call score of the fitted dose curve at least 0.9, where 1 is the maximum; inactive = score below 0.9.
Read-out: Interferon-gamma inducible Protein 10 (IP10), CXCL10 (gene 3627)
Assay: BSK_KF3CT_IP10: BioMAP Diversity Plus: KF3CT Assay for Interferon-gamma inducible Protein 10 (IP10) Biomarker Activity (AID 2283068)
Settings: primary human keratinocytes with fibroblasts; actives raise or lower the signal
Protocol: BSK_KF3CT is a cell-based, multiplexed-readout assay that uses keratinocytes and foreskin fibroblasts, a human skin primary cell co-culture, with measurements taken at 24 hours after chemical dosing in a 96-well plate.BSK_KF3CT_IP10 is an assay component measured in the BSK_KF3CT assay. It measures IP-10 antibody related to regulation of gene expression using ELISA technology.Data from the assay component BSK_KF3CT_IP10 was analyzed into 1 assay endpoint. This assay endpoint, BSK_KF3CT_IP10, was analyzed with bidirectional fitting relative to DMSO as the negative control and baseline of activity. Using a type of binding reporter, gain or loss-of-signal activity can be used to understand changes in the signaling as they relate to the gene CXCL10. Furthermore, this assay endpoint can be referred to as a primary readout, because this assay has produced multiple assay endpoints where this one serves a signaling function. To generalize the intended target to other relatable targets, this assay endpoint is annotated to the cytokine intended target family, where the subfamily is chemotactic factor.
The levels of cell surface (or secreted, indicated by the prefix "s") biomarker endpoints were measured by ELISA. Overt cytotoxicity to cells in confluent adherent cultures (all systems other than the BT system) was assessed by measuring total protein levels using sulforhodamine B (SRB) staining in parallel cultures at the time of biomarker measurements, indicated as SRB endpoints. For proliferation assays for adherent cell types, individual cell types are cultured at sub-confluence and relative cell numbers quantified by SRB staining at time points optimized for each system (48 h: 3C and CASM3C systems; 72 h: BT and HDF3CGF systems; 96 h: SAg system). SRB was performed by staining cells with 0.1% SRB after fixation with 10% TCA and reading wells at 560 nm.Viability and proliferation of PBMC (T cells) was quantified by Alamar Blue reduction for the SAg and BT systems. For PBMC viability (referred to as PBMC Cytotoxicity within the assay endpoint names), cells were plated (75,000/well in a 96-well plate) and then chemical samples added for 1 h before addition of activators, SEB and TSST-1 (20 ng/mL final concentration each). Cells were incubated for 90 h. Then, Alamar Blue (20 uL/well) (Invitrogen, Cat DAL1100) was added for 6 h, and the plates were read with a fluorescence microplate reader at 546/580 nm (excitation/emission). For PBMC proliferation, cells were plated and activated as above but incubated for only 16 h prior to addition of Alamar Blue. Plates were read after 6 h.

Question: Which outcome does the source give for O=[N+]([O-])C(CO)(CO)CO here?
Answer: The outcome was “inactive”.

Question: Which outcome does the source give for COc1ccc(C)cc1N here?
Answer: Its outcome is “inactive”.

Question: For Cc1cc(=O)[nH]c(=S)[nH]1, which outcome is on record?
Answer: The outcome was “inactive”.

Question: How did the AC50 turn out when O=c1c(O)c(-c2ccc(O)c(O)c2)oc2cc(O)cc(O)c12 was run?
Answer: The AC50 was 17.6 µM (active).

Question: With Cc1oc(-c2ccccc2)nc1CCOc1cccc2c1ccn2CCC(=O)O as the compound, how does the outcome read?
Answer: The outcome was “inactive”.

Question: For O=C(OCCCCCOC(=O)c1ccccc1)c1ccccc1, which outcome is on record?
Answer: Its outcome is “inactive”.

Question: Which outcome does the source give for CCCCCCCCCCC here?
Answer: Its outcome is “inactive”.

Question: How did the AC50 turn out when CCc1c(C(=O)NN2CCCCC2)nn(-c2ccc(Cl)cc2Cl)c1-c1ccc(Br)cc1 was run?
Answer: Its AC50 is 13.1 µM (active).

Question: With Nc1ccccc1N as the compound, how does the outcome read?
Answer: Its outcome is “inactive”.

Question: NC(=O)Cn1c(=O)cc(CCN2CCN(c3nccc4sccc34)CC2)c2ccc(F)cc21 was tested. Which outcome did it give?
Answer: The outcome was “inactive”.

Question: CCNc1cccc(C)c1 was tested. Which outcome did it give?
Answer: The outcome was “inactive”.

Question: With COCCOCCOC as the compound, how does the outcome read?
Answer: Its outcome is “inactive”.

Question: For C[C@]12C=CC(=O)C=C1CC[C@@H]1[C@@H]2C(=O)C[C@@]2(C)[C@H]1CC[C@]2(O)C(=O)CO, which outcome is on record?
Answer: The outcome was “inactive”.

Question: With CC(=O)OC/C=C(\C)CCC=C(C)C as the compound, how does the outcome read?
Answer: The outcome was “inactive”.

Question: O=C(O)CCCCC(=O)O was tested. Which outcome did it give?
Answer: Its outcome is “inactive”.

Question: Which outcome does the source give for CN1CCCC1=O here?
Answer: The outcome was “inactive”.

Question: Which outcome does the source give for CC(CO)OC(C)CO (stereo not given) (tested in a mixture with another compound) here?
Answer: Its outcome is “inactive”.

Question: Which outcome does the source give for C=CCOC(=O)c1ccccc1C(=O)OCC=C here?
Answer: The outcome was “inactive”.

Question: For CC1=C(/C=C/C(C)=C/C=C/C(C)=C/CO)C(C)(C)CCC1, which AC50 is on record?
Answer: The AC50 was 31.4 µM (active).

Question: CCCCCCCCCCCCCO was tested. Which AC50 did it give?
Answer: The AC50 was 36.2 µM (active).

Question: For Cc1c(C(=O)O)c(O)cc2c1C(=O)c1c(O)c([C@@H]3O[C@H](CO)[C@@H](O)[C@H](O)[C@H]3O)c(O)c(O)c1C2=O, which outcome is on record?
Answer: Its outcome is “inactive”.

Question: For NS(=O)(=O)c1cc2c(cc1Cl)NCNS2(=O)=O, which outcome is on record?
Answer: The outcome was “inactive”.

Question: For CCCCCCCCCCCC(=O)OC, which outcome is on record?
Answer: Its outcome is “inactive”.

Question: Which outcome does the source give for Cc1nc(C)nc(N2C[C@@H](C)N(c3ccnc([C@@H](C)O)n3)[C@@H](C)C2)n1 here?
Answer: The outcome was “inactive”.

Question: For COc1cc(-c2nc(NC(=O)c3cc4cc(C)cc(C)c4n3CC(=O)O)sc2CCC2CCCCC2)c(OC)cc1Cl, which AC50 is on record?
Answer: Its AC50 is 1.55 µM (active).

Question: For CNC(=O)[C@H]1O[C@@H](n2cnc3c(NCc4cc(Cl)ccc4OCc4cc(C)no4)ncnc32)[C@H](O)[C@@H]1N, which outcome is on record?
Answer: The outcome was “inactive”.

Question: CCOC(=O)C(C)(C)Oc1ccc(Cl)cc1 was tested. Which outcome did it give?
Answer: The outcome was “inactive”.

Question: For Cc1ccc(C)c(C)c1, which outcome is on record?
Answer: The outcome was “inactive”.

Question: How did the outcome turn out when CCCCCC(=O)O was run?
Answer: The outcome was “inactive”.

Question: Which outcome does the source give for NCCO here?
Answer: The outcome was “inactive”.

Question: Which outcome does the source give for COCCOC[C@H](CC1(C(=O)NC2CCC(C(=O)O)CC2)CCCC1)C(=O)Oc1ccc2c(c1)CCC2 (stereo not given in full) here?
Answer: The outcome was “inactive”.

Question: Which outcome does the source give for CCCCOC(=O)CCCCCCCCC(=O)OCCCC here?
Answer: Its outcome is “inactive”.

Question: With Cc1ccc2ncccc2c1 as the compound, how does the outcome read?
Answer: The outcome was “inactive”.

Question: With COc1ccc(S(=O)(=O)N2C(=O)[C@@](c3ccccc3OC)(N3C[C@H](O)C[C@H]3C(=O)N(C)C)c3cc(Cl)ccc32)c(OC)c1 as the compound, how does the outcome read?
Answer: Its outcome is “inactive”.

Question: For Oc1ccc2ccccc2c1N=Nc1ccccc1, which outcome is on record?
Answer: Its outcome is “inactive”.

Question: How did the outcome turn out when NCC1(Cc2noc(=O)[nH]2)CCCCC1 was run?
Answer: Its outcome is “inactive”.

Question: For CC=Cc1ccc(O)c(OC)c1, which outcome is on record?
Answer: The outcome was “inactive”.

Question: How did the outcome turn out when COc1cc(C=O)ccc1O was run?
Answer: The outcome was “inactive”.

Question: For C[Si]1(C)O[Si](C)(C)O[Si](C)(C)O[Si](C)(C)O1, which outcome is on record?
Answer: Its outcome is “inactive”.

Question: Oc1ccc2c(c1)OC[C@@H](N1CCC(O)(c3ccc(F)cc3)CC1)[C@H]2O was tested. Which outcome did it give?
Answer: Its outcome is “inactive”.

Source: PubChem BioAssay (EPA / NIEHS)
